# From PubChem BioAssay
# SW480 rereplic: induces DNA re-replication in SW480 colon adenocarcinoma cells; SW480 DNA re-replication, Hoechst DNA content imaging, 48 h; Potency, µM (highest dose often 46.1 µM), inactives show at the highest dose re-replication activation, most hits filed as activators; hit rate 1.8% among 340,000; AID 624297; also: potency is read from the fitted curve at half-maximal effect; % of control where 0% means no effect; nearly all actives have a fitted effect of over 55% in size
#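 Hoechst fluorescence of nuclei (405 nm excitation, 500-530 nm emission) measured by plate-scanning imager after 48 hr compound exposure at 37 C; re-replication scored as increased number of nuclei with elevated intensity.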
# DT40 TDP1 CPT: DT40-hTDP1 cell growth loss with CPT; chicken DT40 Tdp1-/-;hTDP1 cells + 20 nM CPT, ATP luminescence, 48 h; Potency, µM (series often up to 46.2 µM), for inactives: top-dose activity change, negative = growth inhibition, actives largely listed as inhibitors; hit rate 12% among 420,000; also: potency is read from the fitted curve at half-maximal effect; % is scaled to controls: 0 for no effect and ±100 for the full control effect; nearly all actives have a fitted effect of over 55% in size
#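 Chicken DT40 Tdp1-/- cells complemented with human TDP1, 400 cells/well, exposed to compounds plus 20 nM camptothecin for at least 48 h at 37 C; viability read as ATP content by CellTiter-Glo luminescence.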
# TDP1 cell noCPT: qHTS for Inhibitors of human tyrosyl-DNA phosphodiesterase 1 (TDP1): qHTS in cells in absence of CPT | DT40 Tdp1-/- hTDP1 cells, no CPT, ATP luminescence, 48 h | Potency, µM (titrated, usually from 46.2 µM), inactives show top-dose activity change, negative = growth inhibition, actives largely listed as inhibitors | hit rate 15% among 420,000; also: potency is read from the fitted curve at half-maximal effect; % is scaled to controls: 0 for no effect and ±100 for the full control effect; nearly all actives have a fitted effect of over 55% in size
#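 Compound effects on proliferation are scored in DT40 Tdp1-/-;hTDP1 cells in the absence of CPT. ATP levels (CellTiter-Glo luminescence) are recorded after a ≥48 hr, 37 °C incubation.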
# IL-1B inflam inh: inhibitors of inflammasome signaling (IL-1 beta secretion); THP-1 LPS/ATP IL-1B secretion, AlphaLISA, 16 h; stronger effect = lower value; activity change, % at 57.5 µM; hit rate 4.7% among 360,000; AID 743279; in the data active = activity change below about -50%; inconclusive = mostly about -30% to -49%; also: % is scaled to controls: 0 for no effect and ±100 for the full control effect
#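 Secreted IL-1B measured by AlphaLISA bead assay after 16 h compound exposure of THP-1 cells; compounds (final up to 57.5 uM) added 1 h before LPS (250 ng/mL) and ATP (1.25 mM) stimulation; lower signal means less secretion.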
# BCR signal inh: chronic active BCR signaling inhibition; ABC-DLBCL IkBa-CBG/CBR reporter, luminescence ratio, 4 h; Potency, µM (titrated, usually from 46.1 µM), for inactives: at the highest dose activity change, negative = inhibition, most hits filed as inhibitors; hit rate 0.05% among 340,000; AID 493014; active = well fitted inhibition curve with a large enough effect in the signal ratio, with a control signal flat, not every such curve was filed as active; inconclusive = small, poorly fitted or top-dose-only effect, or effect the other way, or a change in a side signal; the % refers to the signal ratio;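 also: potency is read from the fitted curve at half-maximal effect; plate controls were basal doxycycline-induced cells for no effect and cells given 10 µM MG132 for full effect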
#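 TMD8 ABC-DLBCL cells carrying doxycycline-inducible green luciferase fused to IkappaBalpha plus unfused red luciferase were exposed to compounds (up to 46 uM) for 4 hrs at 37C. Activity came from the overlap-corrected green/red luminescence ratio.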
# MCF10A rerep: DNA re-replication induction in MCF 10a cells; MCF 10A DNA re-replication, Hoechst nuclear intensity, 48 h; Potency, µM (doses to about 46.1 µM), inactives show at the top dose activity, positive = re-replication, actives largely listed as activators; hit rate 2.9% among 350,000; AID 624296; also: potency is read from the fitted curve at half-maximal effect; % of control where 0% means no effect; nearly all actives have a fitted effect of over 50% in size
# Active calls of the source: *; ? = inconclusive; . = no result given; [ ] = remark or other dose. Rows were chosen to be rich in hits. Some 19% of all compounds tested hit in one or more screens of this group. Unless noted, calls follow the shape of the dose curve; as a rule, active = well fitted curve in the direction sought with a large enough effect; inconclusive = small, poorly fitted or top-dose-only effect, or another doubt; inactive = no such curve, though single readings can be large; an effect the other way counts as inactive or inconclusive.
SMILES,SW480 rereplic,DT40 TDP1 CPT,TDP1 cell noCPT,IL-1B inflam inh,BCR signal inh,MCF10A rerep
CCCCc1ccc(CC(=O)NO)cc1,.,-19%,?,.,.,.
Cc1ccc(N2C(=O)CC(NNC(=O)Cc3ccc(F)cc3)C2=O)cc1Cl (centres undefined),-8%,-3%,-23%,-11,-2%,?
O=C(NCC1CCCO1)c1cn(Cc2ccccc2)nc1-c1ccc(Cl)cc1 (centres undefined),-3%,-12%,?,-15,-6%,1%
CC1CCCN(C(=O)Cn2ncc3c([nH]c4ccccc43)c2=O)C1 (centres undefined),.,-2%,-19%,.,.,.
COc1ccc(CNC(=O)N2CCN(c3ccc(F)cc3)CC2)cc1,0%,9%,11%,7,-2%,5%
COc1ccc(-c2cc(C(F)(F)F)nc(SCC(=O)N(C)Cc3cn(C)nc3C)n2)cc1OC,-1%,18µM*,12µM*,-21,?,?
O=C(c1nc2ncccn2n1)N1CCOc2ccc(C(O)C(c3ccccc3)c3ccccc3)cc2C1 (centres undefined),.,?,-46%,.,.,.
CC1CCC(C(C)C)C(OC(=O)C[n+]2cc(-c3ccc(Cl)cc3)n3c2CCC3)C1 (centres undefined),-8%,2.9µM*,2.3µM*,-86*,?,?
COc1cccc(NC(=O)C(Sc2nnc(-c3ccncc3)n2-c2ccc(Cl)cc2)c2ccccc2)c1 (centres undefined),10%,16µM*,21µM*,-9,4%,?
Cc1ccccc1Nc1n[nH]c(C)c1[N+](=O)[O-],4%,3%,1%,31,2%,23%
COCCNC(=O)c1ccc(-c2nc(CS(=O)(=O)c3ccccc3)c(C)o2)cc1,.,-13%,-24%,.,.,.
CCOC(=O)c1c(/N=C/N(C)C)sc(/C=N/Nc2ccccc2)c1-c1ccccc1Cl,18µM*,-15%,?,0,2%,15µM*
COc1cccc(NC(=O)CSc2nc3c([nH]c4ccccc43)c(=O)n2-c2cccc(Cl)c2)c1,.,?,-43%,.,.,.
CCC(=O)N1c2ccccc2CC1C(=O)NCc1cccc(C)c1 (centres undefined),.,-17%,-3%,.,.,.
O=C(c1cc(Cl)nc2ccccc12)N(Cc1nnc(-c2ccc(Cl)cc2)o1)C1CC1,-4%,12µM*,16µM*,-4,17%,14%
Cc1ccc2[nH]c(=O)c3cc(C(=O)N(C)c4ccc(C)c(C)c4)sc3c2c1,15µM*,10µM*,10µM*,37,3%,4.1µM*
CC(C)CSCC1OC(n2cnc3c(N)nccc32)C(O)C1O (centres undefined),.,?,21µM*,33,.,.
CC1CCC(C(C)C)C2=C1C(C#N)(C#N)C(C#N)(C#N)C(c1ccccc1)N2 (centres undefined),11%,?,18µM*,-86*,?,?
O=C(O)c1cc([N+](=O)[O-])ccc1N1CCC(Cc2ccccc2)CC1,-44%,?,2%,23,21%,-6%
CCOc1ccc(/C=N/NC(=O)c2nnn(-c3nonc3N)c2CN2CCC(C)CC2)cc1,-2%,-22%,?,-7,-1%,-1%
O=C(Nc1ccccc1Cl)c1ccc(S(=O)(=O)NCC2CCCO2)cc1 (centres undefined),14%,-11%,?,16,5%,-5%
O=C(Nc1ccc(F)cc1)c1oc2ccccc2c1NC(=O)C1CCCC1,-9%,?,18µM*,-7,?,9%
O=C(O)CCCN1C(=O)/C(=C\C(Cl)=C\c2ccccc2)SC1=S,3.3µM*,18µM*,21µM*,-95*,?,?
Cc1occc1C(=O)Nc1cccc(-c2nc(CNC(=O)c3ccc4ccccc4n3)c(C)o2)c1,.,8.2µM*,6.5µM*,.,.,.
O=C(CN1CCc2cc3c(cc2C1)OCCCO3)Nc1c(F)cccc1F,?,23µM*,?,-11,2%,18%
SMILES,SW480 rereplic,DT40 TDP1 CPT,TDP1 cell noCPT,IL-1B inflam inh,BCR signal inh,MCF10A rerep
CC(C)(C)OC(=O)[C@H](Cc1ccccc1)NC(=O)c1ncn2c1c(=O)[nH]c1ccc(Br)cc12,.,4.6µM*,3.3µM*,6,.,.
O[C@H]1C[C@H](c2ccc(Cl)cc2)N(Cc2cccs2)C[C@@H]1n1cc(-c2ccc(F)cc2)nn1,.,?,?,-25,.,.
COc1cccc(CNS(=O)(=O)c2c(C)[nH]c(C)c2C(=O)N2CCCCC2)c1,?,26µM*,?,-17,-5%,3%
Cc1cc(Br)ccc1NC(=O)CSCc1c(C)noc1C,7%,?,-27%,-8,-9%,12%
COc1ccccc1N1CCN(C(=O)c2cn(C)c3ccc(S(=O)(=O)N(C)C4CCCCC4)cc3c2=O)CC1,.,-27%,?,.,.,.
O=C(Nc1ccccc1C(=O)O)c1ccc(Br)c(S(=O)(=O)NCc2ccccc2)c1,-51%,?,?,0,?,0%
COC(=O)[C@]12CCCCC=C1N(Cc1ccc3c(c1)OCO3)C(=O)[C@H](CC(=O)NCc1cccc3ccccc13)C2,.,?,?,-11,.,.
COC(=O)C1=C(C(=O)OC)[C@]2([C@@H]3CC=CCN[C@@H](Cc4ccccc4)C(=O)N3Cc3ccccc3)C=C[C@H]1O2,-5%[9.22 µM],18µM*,12µM*,10,.,2%
Cc1cccc(-c2nc3cc(NC(=O)Cc4ccc(Cl)cc4)ccc3o2)c1,.,16µM*,10µM*,.,.,.
CC1CCCCN1CCCNC(=O)C1CCN(c2nnc(-n3cccc3)s2)CC1 (centres undefined),0%,-4%,19%,?,-3%,8%
Cn1c2c(c(=O)n(C)c1=O)CS(=O)c1ccccc1N2 (centres undefined),.,-17%,1%,33,.,.
CC(=O)Nc1ccc2nc(CN3CCC(CO)(CCc4ccccc4)CC3)ccc2c1,0%,?,?,-10,2%,18µM*
NS(=O)(=O)c1ccc(NC(=O)C2CCCN(S(=O)(=O)c3ccc(F)cc3)C2)cc1 (centres undefined),-7%,-11%,?,16,0%,0%
O=C(Cc1ccc(Cl)cc1)NNC(=O)C1CC=CCC1C(=O)O (centres undefined),.,.,.,.,0%,.
COc1cccc(-c2cncnc2Nc2ccccc2)c1,.,-26%,?,.,.,.
O=C(c1cc([N+](=O)[O-])ccc1Cl)N1CCN(Cc2ccccc2)CC1,-13%,-10%,-9%,-53*,2%,?
CC[C@@]1(C(=O)OC)N[C@H](CN(C)C(=O)Nc2ccc(C)cc2)[C@@H]2C(=O)N(Cc3ccccc3)C(=O)[C@@H]21,7%[9.22 µM],29µM*,?,-7,3%,-5%
CC(C)[C@@]1(c2ccc(Cl)cc2)ON(c2ccccc2C(F)(F)F)C1=O,.,.,.,.,0%,.
